From PubChem BioAssay (NCATS) come the findings set out here.

Each structure is given as a SMILES string. Inconclusive results are not listed. Unmarked numbers belong to inactive results. The source made the active and inactive calls. Calls follow the shape of the dose curve; as a rule, active = well fitted curve in the direction sought with a large enough effect; inconclusive = small, poorly fitted or top-dose-only effect, or another doubt; inactive = no such curve, though single readings can be large; an effect the other way counts as inactive or inconclusive.

One test has as its system C33A. Description: Primary qHTS to identify gynecologic anti-cancer compounds using libraries of approved drugs and bioactive compounds (AID 1345084). Also: nearly all actives have a fitted effect of over 55% in size. Also: potency is read from the fitted curve at half-maximal effect. As to activity change, negative = cytotoxicity: % is scaled to controls: 0 for no effect and ±100 for the full control effect. Particulars: Gynecologic cancer cell panel viability, ATPlite luminescence, 48 h; series mostly up to 57.5 µM. The method, boiled down: (§1)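 Cytotoxicity screen measuring ATP content by luciferase luminescence. Each compound is applied at five concentrations for 48 h at 37 C with 5% CO2.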
On the technique in general: qHTS replaces the single test concentration by a dilution series.

In the next test the test system is CAOV3. The description is as above. Particulars: Gynecologic cancer cell panel viability, ATPlite luminescence, 48 h; series mostly up to 57.5 µM. A digest of the protocol:
as §1
A general note: Cellular ATP, detected with luciferase, serves as a proxy for viable cell number.

The subject of the next test is CASKI. The description is as above. The settings on record: Gynecologic cancer cell panel viability, ATPlite luminescence, 48 h; series mostly up to 57.5 µM. A digest of the protocol: as §1
A further test concerns Es-2. The description is as above. Particulars: Gynecologic cancer cell panel viability, ATPlite luminescence, 48 h; series mostly up to 57.5 µM. A digest of the protocol: as §1
For the next test, the system named is HeLa. Described as above. Particulars: Gynecologic cancer cell panel viability, ATPlite luminescence, 48 h; series mostly up to 57.5 µM. The method, boiled down: as §1
For the next test, the system named is Hek293T. The description is as above. Particulars: Gynecologic cancer cell panel viability, ATPlite luminescence, 48 h, control line for the selectivity index; series mostly up to 57.5 µM. The method, boiled down:
as §1

The next test relates to JEG-3. The description is as above. Particulars: Gynecologic cancer cell panel viability, ATPlite luminescence, 48 h; series mostly up to 57.5 µM. A digest of the protocol: as §1
Another test has as its system PA-1. Described as above. The settings on record: Gynecologic cancer cell panel viability, ATPlite luminescence, 48 h; series mostly up to 57.5 µM. A digest of the protocol:
as §1

The next test concerns SKOV3. Described as above. The settings on record: Gynecologic cancer cell panel viability, ATPlite luminescence, 48 h; series mostly up to 57.5 µM. The method, boiled down: as §1
The next test relates to Tov-21-G. The description is as above. Particulars: Gynecologic cancer cell panel viability, ATPlite luminescence, 48 h; series mostly up to 57.5 µM. A digest of the protocol: as §1
The test system of a further test is Tov112D. The test is described as above. The settings on record: Gynecologic cancer cell panel viability, ATPlite luminescence, 48 h; series mostly up to 57.5 µM. The method, boiled down:
as §1

A further test concerns NIH3T3. Briefly: qHTS assay to identify novel small-molecules to repurpose for Merkel cell carcinoma treatment (AID 1296009). Also: nearly all actives have a fitted effect of over 60% in size. Particulars: MCC and control cell lines, CellTiter-Glo viability, 72 h; at 44.8 µM (top of the series) unless noted. The method, boiled down:
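Cell viability, measured as CellTiter-Glo luminescence, was normalized between DMSO and no-cell wells. The cells had been exposed to 8- or 11-point compound dilutions for 72 hr at 37 degree celsius.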

Another test has as its system OV90. Description: Primary qHTS to identify gynecologic anti-cancer compounds using libraries of approved drugs and bioactive compounds (AID 1345084). Also: nearly all actives have a fitted effect of over 55% in size. Also: potency is read from the fitted curve at half-maximal effect. As to activity change, negative = cytotoxicity: % is scaled to controls: 0 for no effect and ±100 for the full control effect. The settings on record: Gynecologic cancer cell panel viability, ATPlite luminescence, 48 h; series mostly up to 57.5 µM. A digest of the protocol:
as §1

For the molecule `C=C1C(OC(C)=O)CCC2(C)CCC(C(C)(C)O)CC12` (centres undefined), the Potency entry in the test on C33A, in the test on CAOV3, with Es-2, in the test with HeLa, in the test on Hek293T and with JEG-3 was “inactive” in each case. Moreover, the Potency entry in the test on PA-1, in the test with SKOV3, in the test with Tov-21-G and with Tov112D was “inactive” throughout. Further, the result in the test on CASKI was inactive.
Regarding `Cc1nnc(-c2ccc3occ(-c4ccc(S(C)=O)cc4)c3c2)o1` (centres undefined), the molecule was classed as inactive in the test with NIH3T3 and with CASKI. For the same molecule, the Potency entry in the test on HeLa, in the test on Hek293T, in the test on JEG-3, with SKOV3, in the test on Tov-21-G and in the test on Tov112D was “inactive” each time.
On to `Cc1nnc(-c2sc(NC(=O)[C@H](C(C)C)n3c(=O)[nH]c4ccccc4c3=O)nc2C)o1`, for which the result in the test on NIH3T3 and in the test on CASKI was inactive. For the same molecule, the Potency result in the test on C33A, with CAOV3, in the test on HeLa, with Hek293T, in the test with JEG-3 and in the test with OV90 was “inactive” in each case. Further, the Potency entry in the test with PA-1, in the test with SKOV3 and with Tov112D was “inactive” each time.
With `N#Cc1ccc(C2CCCc3cncn32)cc1` (centres undefined), in the test on NIH3T3, the outcome was “inactive [at 17.4 µM]”. The Potency result with C33A, in the test with Hek293T, in the test on JEG-3, in the test with OV90 and in the test on SKOV3 was “inactive” each time. Further, the result in the test on CASKI was inactive.
Consider `C=C1C2CCC3C(CCC4[C@@]3(C)CCC[C@@]4(C)C(=O)O)(C2)[C@@H]1OC(=O)/C(C)=C\C` (some centres undefined), for which the outcome in the test with NIH3T3 was “inactive [at 17.4 µM]”. In addition, the Potency result in the test on C33A, in the test with CAOV3, with JEG-3, in the test on OV90 and with SKOV3 was “inactive” each time. In the test on CASKI, the molecule was classed as inactive.
With `CCC(=O)OCC(=O)[C@@]1(OC(=O)CC)[C@@H](C)C[C@H]2[C@@H]3CCC4=CC(=O)C=C[C@]4(C)[C@@]3(F)[C@@H](O)C[C@@]21C`, the result in the test on NIH3T3 and in the test on CASKI was inactive. For the same molecule, the Potency result with C33A, with Es-2, in the test with HeLa, with Hek293T, in the test with JEG-3 and with OV90 was “inactive” each time. The Potency result with PA-1, in the test with SKOV3, in the test on Tov-21-G and in the test with Tov112D was “inactive” each time.
For `Cc1ccc(C)c(NC(=O)CNS(=O)(=O)c2ccc3[nH]c(=O)oc3c2)c1`, the call with NIH3T3 was inactive. Besides, the Potency result with C33A, with CAOV3, with Es-2, with HeLa, with Hek293T and with JEG-3 was “inactive” each time. For the same molecule, the Potency entry in the test with OV90, with PA-1, in the test on SKOV3, in the test on Tov-21-G and in the test with Tov112D was “inactive” each time.
With `COc1ccc(-n2c(=O)[nH]c3cc(C(=O)NCc4ccc(Cl)cc4)sc3c2=O)nc1OC`, the Potency result in the test on C33A, with CAOV3, in the test with Es-2, in the test with HeLa, with Hek293T and in the test on JEG-3 was “inactive” in each case. Besides, the Potency entry in the test with OV90, with PA-1, in the test with SKOV3, with Tov-21-G and with Tov112D was “inactive” throughout. Further, in the test on CASKI, the outcome was inactive.
`C[C@H]1[C@H](C)CC[C@]2(C(=O)O)CC[C@]3(C)C(=CCC4[C@@]5(C)C[C@@H](O)[C@H](O)C(C)(C)C5CC[C@]43C)[C@H]12` (some centres undefined): the outcome in the test with NIH3T3 was “inactive [at 17.4 µM]”. The Potency result with C33A, in the test on Es-2, in the test with HeLa, in the test with Hek293T, with JEG-3 and in the test on OV90 was “inactive” in each case. Moreover, the Potency result with PA-1, with SKOV3, with Tov-21-G and in the test on Tov112D was “inactive” each time. Further, the outcome in the test on CASKI was inactive.
`C=Cc1cc2oc(-c3ccc(O)c(F)c3)nc2cc1O`: the Potency entry in the test with C33A, with CAOV3, in the test with Es-2, in the test with Hek293T, in the test on JEG-3 and in the test with PA-1 was “inactive” throughout. Further, the Potency result in the test with SKOV3, in the test on Tov-21-G and in the test on Tov112D was “inactive” each time. Besides, the result with CASKI was inactive. Moreover, the Potency in the test on OV90 was 25.1 µM (active).
Turning to `CC1(C)CC[C@]2(C(=O)O[C@@H]3O[C@H](CO[C@@H]4O[C@H](CO)[C@@H](O)[C@H](O)[C@H]4O)[C@@H](O)[C@H](O[C@@H]4O[C@H](CO)[C@@H](O)[C@H](O)[C@H]4O)[C@H]3O)[C@H](O)C[C@]3(C)C(=CCC4[C@@]5(C)CC[C@H](O[C@@H]6OC[C@@H](O)[C@H](O)[C@H]6O)[C@@](C)(C(=O)O)C5CC[C@]43C)[C@@H]2C1` (some centres undefined), the outcome in the test with NIH3T3 was “inactive [at 9.27 µM]”. The activity change, negative = cytotoxicity in the test on C33A is -4.53% [at 11.6 µM]; in the test on CASKI, 0.848% [at 11.6 µM]; with Es-2 it was 1.6% [at 11.6 µM]; in the test with HeLa, 2.79% [at 11.6 µM]; in the test on Hek293T, 10.6% [at 11.6 µM]; in the test on JEG-3, -3% [at 11.6 µM]. Further, the activity change, negative = cytotoxicity was 6.96% [at 11.6 µM] in the test with OV90, 0.131% [at 11.6 µM] with PA-1, 3.95% [at 11.6 µM] with Tov-21-G and -6.08% [at 11.6 µM] in the test with Tov112D.
As for `O=C(O)CCc1cc2ccoc2cc1O[C@@H]1O[C@H](CO)[C@@H](O)[C@H](O)[C@H]1O`, in the test on NIH3T3, the molecule was called inactive. Besides, the Potency result in the test with C33A, in the test on CAOV3, in the test with Es-2, with HeLa, in the test with Hek293T and with JEG-3 was “inactive” in each case. The Potency entry with OV90, in the test on SKOV3, in the test with Tov-21-G and in the test on Tov112D was “inactive” throughout.
Consider `COC(=O)C[C@@H]1C(C(=O)O)=CO[C@@H](O[C@@H]2O[C@H](CO)[C@@H](O)[C@H](O)[C@H]2O)/C1=C\COC(=O)/C=C/c1ccc(O)c(OC)c1`, for which, in the test on NIH3T3, the outcome was “inactive [at 17.4 µM]”. Also, the Potency entry with C33A, with Es-2, with HeLa, in the test with Hek293T, with JEG-3 and with OV90 was “inactive” throughout. For the same molecule, the Potency result with PA-1, in the test with SKOV3, in the test on Tov-21-G and with Tov112D was “inactive” in each case. The result in the test with CASKI was inactive.
In the case of `FC(F)(F)c1nnc2c(Sc3ccccc3)nc3ccc(Cl)cc3n12`, the result in the test with NIH3T3 and in the test on CASKI was inactive. In addition, the Potency result with C33A, with HeLa, in the test with Hek293T, in the test on JEG-3, with OV90 and in the test on PA-1 was “inactive” throughout. In addition, the Potency result in the test on Tov-21-G and with Tov112D was “inactive” throughout.
With `CC1=C2C(=O)C=C(CO)C2C2OC(=O)C(CS(=O)(=O)O)C2C(OC(=O)Cc2ccc(O)cc2)C1` (centres undefined), the Potency result with C33A, with CAOV3, in the test on Es-2, in the test with HeLa, in the test with Hek293T and in the test on JEG-3 was “inactive” each time. Besides, the Potency entry in the test on OV90, with PA-1, in the test on SKOV3, with Tov-21-G and in the test with Tov112D was “inactive” throughout. Further, the call with CASKI was inactive.
